Source: PubChem (several laboratories)
Most compounds without a hit are left out; they make up all but 1.7% or so of the library.
MIN6 prolif: induces beta-cell replication in MIN6 cells; MIN6 cells proliferation, ATPlite luminescence, 48 h; cells starved in 0.2% serum; 100% = growth in 10% serum; proliferation, % at 10 µM; AID 2380; 0.29% of 330,000 active;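 active = compounds whose signal lies at least 3.5 SD above the mean of all wells on their plate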;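 also: 0% = DMSO-treated cells in low-serum medium and 100% = 10% serum control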
H9c2 TAG inh: reduces triacylglycerol accumulation in H9c2 cells | Nile Red lipid (TAG) fluorescence; cells loaded with 200 µM oleic acid | AID 651582 | inhibition, % at 12.5 µM | 0.66% of 230,000 active;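 active = pattern-corrected inhibition of lipid staining of at least 50% with the nuclear-stain viability signal not falling by more than 50%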;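 also: 0% = DMSO wells and 100% = triacsin C control wells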
CHT PAM: allosteric activators of human choline transporter CHT; Q9GZV3; CHT-expressing cells, membrane potential dye, choline EC20; stronger effect = higher value; LV-AA mutant CHT in HEK293 cells; B-score at 10 µM; 0.49% of 310,000 active;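 active = initial fluorescence not abnormally high and integrated response B-score, plate-corrected, over 3 SD above library mean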
Target sequence (Q9GZV3 whole entry, looked up): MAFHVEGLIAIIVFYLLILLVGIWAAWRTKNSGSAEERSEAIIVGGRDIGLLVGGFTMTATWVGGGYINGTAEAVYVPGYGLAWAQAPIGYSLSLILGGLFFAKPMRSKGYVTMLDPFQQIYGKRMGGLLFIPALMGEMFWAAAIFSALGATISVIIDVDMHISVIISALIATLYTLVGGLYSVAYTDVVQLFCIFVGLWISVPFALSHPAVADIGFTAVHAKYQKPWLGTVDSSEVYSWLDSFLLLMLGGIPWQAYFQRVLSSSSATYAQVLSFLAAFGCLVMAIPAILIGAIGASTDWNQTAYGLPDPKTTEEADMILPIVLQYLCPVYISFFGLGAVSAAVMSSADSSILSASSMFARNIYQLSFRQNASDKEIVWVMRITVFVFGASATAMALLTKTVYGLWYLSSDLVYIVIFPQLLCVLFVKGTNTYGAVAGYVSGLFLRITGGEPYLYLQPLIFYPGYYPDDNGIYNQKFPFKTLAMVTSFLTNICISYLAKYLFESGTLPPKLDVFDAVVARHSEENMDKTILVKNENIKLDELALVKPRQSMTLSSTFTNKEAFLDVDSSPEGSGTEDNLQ
CHT block: inhibitors of human choline transporter CHT; 0.86% of 310,000 active; CHT-expressing cells, membrane potential dye, choline response; stronger effect = lower value; AID 488975; B-score at 10 µM;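 active = B-score over 3 SD under the library average, and starting fluorescence ratio not unusually high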;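 also: choline stimulus applied at its EC90 after an EC20 pre-addition; B-score computed on integrated fluorescence ratio after choline addition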
CHT block conf: human CHT inhibition, confirmatory screen | CHT-expressing cells, choline membrane potential dye; LV-to-AA substituted CHT, HEK293 cells | shares compounds with CHT block | 70% of 2,400 active | AID 493221 | CHT activity remaining % of control (stronger effect = lower value), % at 10 µM;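 active = choline transporter activity left, mean of duplicates at 10 µM, below buffer-only control mean minus 3 SD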;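 also: depolarization triggered by choline at its EC90 following an EC20 pre-addition; 0% = hemicholinium-3 full block and 100% = buffer-only control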
HEK293 MPD ctr: counter-screen for CHT inhibitors: effect in parental HEK293 cells; shares compounds with CHT block; membrane potential dye, choline response; active = decrease or increase beyond buffer ±3SD; membrane potential ratio readout (active if shifted either direction beyond buffer ±3SD; no single direction) at 10 µM; 4% of 2,400 active;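 also: parental cells lack the transporter so any hit is non-specific; ratio is peak minus trough fluorescence over baseline after EC90 choline challenge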
* = called active by the depositor.

For CCCCC(=O)Nc1nnc(CCc2ccccc2)s1 the results were MIN6 prolif -4, H9c2 TAG inh 11, CHT PAM inactive and CHT block inactive.
N#C/C(=C/c1ccccc1)C(=O)NCc1ccccc1 was read as MIN6 prolif -2, H9c2 TAG inh -15, CHT PAM inactive and CHT block inactive.
O=C(CSc1nc(C(F)(F)F)cc(=O)[nH]1)Nc1cccc2ccccc12 was read as MIN6 prolif 3, H9c2 TAG inh -5, CHT PAM inactive, CHT block -5.4*, CHT block conf 40%* and HEK293 MPD ctr inactive.
Nc1n[nH]c(N)c1N=Nc1ccccc1F was read as MIN6 prolif -1, CHT PAM inactive and CHT block inactive.
Screening Cc1cc(C)nc(NS(=O)(=O)c2ccc(NC(=O)c3ccc(O)cc3O)cc2)n1 returned MIN6 prolif -4, H9c2 TAG inh 2, CHT PAM inactive and CHT block inactive.
Screening COc1cc(/C=N/NC(=O)c2ccncc2)ccc1O returned MIN6 prolif 1, H9c2 TAG inh 4, CHT PAM inactive and CHT block inactive.
`O=C(COC(=O)/C=C/c1cccs1)Nc1ccc2ccccc2c1` gave MIN6 prolif -1, CHT PAM inactive and CHT block inactive.
`O=c1cc(-c2ccccc2)c2c(O)cc(O)cc2o1` gave MIN6 prolif -3, H9c2 TAG inh 1, CHT PAM inactive, CHT block -5*, CHT block conf 50%* and HEK293 MPD ctr inactive.
`CCCN1CCN(C(=O)c2ccc(CS(=O)c3ccc(Br)cc3)o2)CC1` (centres undefined) gave H9c2 TAG inh 6.
`CCCNC(=O)c1ccc2nc(-c3ccccc3)c(-c3ccccc3)nc2c1` gave MIN6 prolif -1, H9c2 TAG inh -13, CHT PAM inactive and CHT block inactive.
`CN(CC(=O)NC(=O)Nc1ccccc1F)Cc1ccccc1F` gave MIN6 prolif -2 and H9c2 TAG inh 2.
Screening CC1=NOC(=O)/C1=C/c1ccc(O)c(Br)c1 returned MIN6 prolif 0, CHT PAM inactive, CHT block -9.6*, CHT block conf 21%* and HEK293 MPD ctr inactive.
For CCOC(=O)c1c(NC(=O)COC(=O)c2cc(OC)c(OC)cc2[N+](=O)[O-])sc(C)c1C the results were MIN6 prolif 0, CHT PAM inactive and CHT block inactive.
`CN(Cc1ccccc1)C(=O)COC(=O)c1cc(NS(=O)(=O)c2cccs2)ccc1O` gave MIN6 prolif -3, H9c2 TAG inh -10, CHT PAM inactive, CHT block -5.8*, CHT block conf inactive and HEK293 MPD ctr inactive.
Screening Cc1cc(C)nc(N2C(=O)CC(Cc3ccc(Cl)cc3)C2=O)n1 (centres undefined) returned MIN6 prolif -2, H9c2 TAG inh -19, CHT PAM inactive and CHT block inactive.
Screening CCN(CC)CCCn1c2c(c(SCC(=O)Nc3ccc(OC(F)(F)F)cc3)nc1=O)CCC2 returned MIN6 prolif -6, H9c2 TAG inh 9, CHT PAM inactive, CHT block -12*, CHT block conf 38%* and HEK293 MPD ctr inactive.
Screening Cc1ccc(C(=O)C[n+]2cc(Br)cc(Br)c2)cc1 returned MIN6 prolif -3, H9c2 TAG inh 0, CHT PAM inactive, CHT block -13*, CHT block conf 21%* and HEK293 MPD ctr inactive.
`COc1ccc(-c2noc(N3CCC(C(=O)Nc4ccc(OC)cc4OC)CC3)n2)cc1` gave MIN6 prolif -2, H9c2 TAG inh -14, CHT PAM inactive, CHT block -6.6*, CHT block conf inactive and HEK293 MPD ctr inactive.
`COCCn1cnc2c(c1=O)c1nc3ccccc3nc1n2/N=C/c1ccco1` gave MIN6 prolif -1, H9c2 TAG inh 7, CHT PAM inactive and CHT block inactive.
Screening COc1ccc(C(=O)C[n+]2cccc(Br)c2)cc1 returned MIN6 prolif -1, H9c2 TAG inh -4, CHT PAM inactive, CHT block -19*, CHT block conf -0.1%* and HEK293 MPD ctr inactive.
Screening O=C(N/N=C/c1ccccc1)c1n[nH]c2c1CCCC2 returned MIN6 prolif -1, H9c2 TAG inh 3, CHT PAM inactive and CHT block inactive.
N#C/C(=N\Nc1ccc(F)cc1)C(=O)C1CC1 was read as MIN6 prolif 1, H9c2 TAG inh -4, CHT PAM inactive, CHT block -6.2*, CHT block conf 50%* and HEK293 MPD ctr inactive.
`Nn1c(SCc2nc3ccccn3c2Br)nnc1-c1cccnc1` gave MIN6 prolif -1, H9c2 TAG inh -41, CHT PAM inactive and CHT block inactive.
`CC(=O)OC1CC2(C)/C(=N\O)CCC2C2CCc3cc(O)ccc3C12` (centres undefined) gave MIN6 prolif -4, CHT PAM inactive, CHT block -11*, CHT block conf 3.2%* and HEK293 MPD ctr inactive.
Screening C=CCn1c(SCc2cc(=O)n3ccsc3n2)nc2ccccc2c1=O returned MIN6 prolif 1, H9c2 TAG inh -1, CHT PAM inactive and CHT block inactive.
`N#C/C(=C(/O)CN1CCCC1)c1nc(-c2ccccc2)cs1` gave MIN6 prolif 2, H9c2 TAG inh 10, CHT PAM inactive and CHT block inactive.
For Oc1cccc(/C=N/n2c(C3CCCCC3)n[nH]c2=S)c1 the results were MIN6 prolif 1, CHT PAM inactive and CHT block inactive.
Cc1ccc(OCCOC(=O)c2c(-c3ccccc3)noc2C)cc1 was read as MIN6 prolif -1, CHT PAM inactive, CHT block -5*, CHT block conf inactive and HEK293 MPD ctr inactive.
`O=S(=O)(Nc1nc2ccccc2nc1Nc1cccc(S(=O)(=O)N2CCCCC2)c1)c1ccccc1` gave MIN6 prolif -5, CHT PAM inactive, CHT block -7.4*, CHT block conf 53%* and HEK293 MPD ctr inactive.
For CCCCC1C(=O)CC[C@H]2[C@@H]1CC(=O)[C@@H]2C/C=C\CCCC(=O)O (some centres undefined) the results were MIN6 prolif 0, H9c2 TAG inh -4, CHT PAM inactive, CHT block -5.5*, CHT block conf 34%* and HEK293 MPD ctr inactive.
`COc1ccc(OC)c(NC(=O)CSc2nc3ccccc3c(=O)n2CC2CCCO2)c1` (centres undefined) gave MIN6 prolif -1, CHT PAM inactive and CHT block inactive.
Screening O=C(NNc1cc(Br)c(O)c(Br)c1)c1ccccc1 returned MIN6 prolif -6, H9c2 TAG inh -23, CHT PAM inactive, CHT block -7.4*, CHT block conf 47%* and HEK293 MPD ctr inactive.
